What all share (assay): NCI-60 one-dose screen, 48 h (100 = growth as untreated, 0 = no growth, -100 = all killed)
Common to all, as to settings: 10 µM unless noted

Assay [1] relates to NCI-H23 lung.
Assay [2] relates to NCI-H226 lung.
The subject of assay [3] is NCI-H322M lung.
In assay [4] the test system is HOP-62 NSCLC.
For assay [5], the system named is NCI-H460 lung.
Assay [6] has as its system NCI-H522 lung.
Assay [7] concerns A549/ATCC NSCLC.
In assay [8] the test system is 786-0 renal.
Assay [9] has as its system COLO 205 colon.
The subject of assay [10] is DU-145 prostate.
Assay [11] relates to K-562 leukemia.
Assay [12] deals with MALME-3M melanoma.
Assay [13] relates to MDA-MB-231 breast.
The subject of assay [14] is RXF 393 renal.
Assay [15] has as its system SF-268 CNS.
Assay [16] has as its system SF-295 CNS.
The test system of assay [17] is SF-539 CNS.
For assay [18], the system named is UACC-257 melanoma.
The test system of assay [19] is M14 melanoma.
Assay [20] relates to HCT-15 colon.

This is part of a sample that, as a whole, favours compounds with a hit. Of some 83,000 tested, about 20% had one in any assay.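 Compound tested at a single concentration for 48 hours in 96-well plates; a percent growth value below 10 was scored as active.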 Unmarked numbers belong to inactive results. Calls of active or inactive are those of the source.

Turning to `Fc1ccc([C@@H]2CCNC[C@H]2COc2ccc3c(c2)OCO3)cc1`, the growth was 82.5% in [1]; 83.2% in assay [2]; 73.2% in assay [3]; 79% in [4]; 73.5% in assay [5]; 64.6% in assay [6]. Besides, the growth is 83% in [7]; 68.2% in assay [8]; -77.5% (active) in [9]; 92.1% in assay [10]; 51.7% in [11]; 78.4% in [12]. Further, the growth in assay [13] was 11.5%; in [14], 71.7%; in assay [15] it was 92.3%; in assay [16] it was 74.2%; in assay [17], 89.5%; in assay [18] it was 76.8%. Further, the values for the growth in assay [19] and in assay [20] were 49.7% and 85.8%, respectively.
As for `CCN1C[C@@H](C)n2c(c(O)c3c(=O)n(Cc4ccc(F)c(Cl)c4)nc(C(=O)NC)c32)C1=O`, the growth was 11.3% in [1]; 26.4% in assay [2]; 18.4% in assay [3]; 26% in [4]; 15.2% in [5]; 69.3% in assay [6]. In addition, the growth in assay [7] is 11%; in [8], 18.4%; in assay [9], 101%; in [10], 22.6%; in [11], 42%; in assay [12], 5.1% (active). In addition, the growth is 50.7% in assay [13]; 2.79% (active) in [14]; 23.2% in [15]; 0.0694% (active) in assay [16]; 3.53% (active) in assay [17]; 3.7% (active) in assay [18]. In addition, the values for the growth in [19] and in [20] were 30.4% and 6.16% (active), respectively.
As for `OCc1nnn(-c2ccccc2)c1CO`, the growth in [1] is 112%; in assay [2], 114%; in assay [3], 118%; in assay [4], 110%; in assay [5], 116%; in [6], 101%. Further, the growth in assay [7] is 110%; in [8] it was 105%; in assay [9] it was 159%; in [10], 113%; in assay [11], 132%; in [12], 122%. The growth in assay [13] was 107%; in assay [14], 104%; in [15], 105%; in assay [16] it was 115%; in assay [17], 116%; in assay [18] it was 124%. Also, the growth in [19] is 110%; in [20], 96.7%.
For `Cc1ccc([N+](=O)[O-])cc1NC(=O)Nc1cccc(F)c1`, the growth was 42.2% in assay [1]; 69.6% in assay [2]; 98.3% in assay [3]; 99.4% in assay [4]; 47.2% in [5]; 31.4% in assay [6]. In addition, the growth was 57.9% in assay [7]; 71.6% in assay [8]; 138% in assay [9]; 84.6% in assay [10]; 31.4% in [11]; 99.6% in assay [12]. For the same compound, the growth in assay [13] is 93.4%; in assay [14], 126%; in assay [15], 100%; in [16], 50.3%; in assay [17] it was 85.1%; in assay [18], 82%. The growth in assay [19] is 67.7%; in assay [20] it was 68.4%.
Regarding `CC(=O)Oc1c(C)c(OC(C)=O)c2c(c1C(C)=O)OC1CC(=O)C(C(C)=O)=C(O)C21C` (stereo not given), the growth in assay [1] was 90.9%; in [2], 104%; in assay [3], 105%; in [4] it was 89.2%; in [5], 94.9%; in assay [6], 91.1%. Besides, the growth is 99% in assay [7]; 94.8% in assay [8]; 118% in assay [9]; 112% in assay [10]; 73.3% in assay [11]; 96.9% in assay [12]. Moreover, the growth in assay [13] was 106%; in [14], 132%; in assay [15], 122%; in assay [16] it was 92%; in [17], 98.6%; in [18] it was 115%. Further, the growth was 96% in assay [19] and 94.8% in assay [20].
As to `ClC1=C(Cl)C(=C2C(Cl)=C(Cl)C(Cl)=C2Cl)C(Cl)=C1Cl`, the growth in [1] was 97.9%; in assay [2], 101%; in assay [3] it was 97.7%; in assay [4], 90.1%; in assay [5], 103%; in assay [6], 79%. Moreover, the growth is 90.2% in [7]; 103% in [8]; 103% in assay [9]; 106% in [10]; 87.1% in assay [11]; 106% in assay [12]. The growth in assay [13] was 110%; in [14] it was 106%; in [15], 102%; in assay [16], 99.2%; in assay [17], 104%; in [18], 92.3%. In addition, the values for the growth in assay [19] and in [20] were 102% and 106%, respectively.
Turning to `CCOC(=O)c1c(C)nc(C)c(C(=O)OCC)c1-c1cccnc1`, the growth in assay [1] was 101%; in [2], 106%; in assay [3], 108%; in assay [4], 94.6%; in assay [5], 101%; in [6], 95.8%. Also, the growth in assay [7] is 103%; in assay [8] it was 94.5%; in assay [9], 101%; in [10], 116%; in assay [11], 92.4%; in assay [12], 111%. The growth was 113% in [13]; 131% in assay [14]; 106% in assay [15]; 112% in assay [16]; 97.1% in assay [17]; 108% in assay [18]. Moreover, the growth in assay [19] is 95%; in assay [20] it was 97%.
On to `COc1ccc2nccc(/C=C/c3ccnc4ccc(OC)cc34)c2c1`, for which the growth in [1] was 104%; in assay [2] it was 131%; in [3], 120%; in assay [4], 114%; in [5], 100%; in [6], 112%. For the same compound, the growth is 66.1% in assay [7]; 105% in assay [8]; 119% in [9]; 104% in [10]; 52.5% in [11]; 146% in assay [12]. Further, the growth is 114% in [13]; 37.4% in assay [14]; 71.3% in assay [15]; 129% in [16]; 106% in [17]; 153% in [18]. Besides, the growth in [19] was 110%; in assay [20], 101%.

The record behind these values is PubChem BioAssay (NCI).
